SMILES strings stand for the structures. The source made the active and inactive calls. Calls come from the whole dose curve; as a rule, active = well fitted curve in the direction sought with a large enough effect in the repeat runs; inconclusive = weak or mixed curves; inactive = flat fitted curve, though single readings scatter.

The nature of this assay: qHTS assay to test for compound auto fluorescence at 590 nm (red) in HepG2 cell free culture (AID 720684). As to conditions: cell-free medium autofluorescence, red 540/590 nm; series mostly up to 46 µM. An excerpt: U.S. Tox21 Program National Center for Advancing Translational Sciences [NCATS] NIH Chemical Genomics Center [NCGC] U.S. Environmental Protection Agency [EPA] National Institutes of Environmental Health Sciences [NIEHS] National Toxicology Program [NTP] U.S. Food and Drug Administration [FDA] Tox21 Assay Overview: Compound auto fluorescence often interferes with screening of the compound library against various biological targets and signaling pathways. Some of these compounds may have fluorophoric properties. Such properties may interfere with the assay outputs resulting in false positives and/or negatives. To decrease such complications and ensure the compound activities are relevant in terms of biological response, the Tox21 10K compound library was screened for auto fluorescence. From the fluorophores used as reporter signals in our screening assays, the auto fluorescence equivalencies of compounds against three fluorophores have been evaluated: Triamterene, Fluorescein and Rose Bengal sodium for blue, green and red fluorescence, respectively. The fluorescence intensities were measured using Excitation/Emission wavelengths at 405/460nm, 485/535nm and 540/590nm for blue, green and red labels, respectively. This assay includes the red fluorescence data.
Tox21 Assay Protocol Summary: 5 uL of culture medium (MEM containing 10% FBS) per well was dispensed into black wall/clear bottom 1536-well plates using a Multidrop Combi Dispenser (ThermoFisher Scientific, Waltham, MA). After 23 nL compound or DMSO vehicle was transferred into assay plate by a pintool work station (Kalypsys, San Diego, CA), fluorescence intensities in the assay plates were measured by an Envision (PerkinElmer, Shelton, CT) plate reader using three labels for measuring blue, green and red fluorescence at […] 460, 535 and 590nm respectively.
On to `CC(CNC(=O)c1cccnc1)NC(=O)c1cccnc1` (stereo not given), for which the result was inactive.
Turning to `O=S(=O)(O)CC(S)CS` (stereo not given), the call was inactive.
The result for `C[C@H](Cc1ccc(O)c(O)c1)[C@@H](C)Cc1ccc(O)c(O)c1` reads “inactive”; that for `CN(C)CCOc1ccc(/C(=C(/CCCl)c2ccccc2)c2ccccc2)cc1`, “inactive”; that for `C[C@H]1O[C@@H](O[C@H]2CC[C@@]3(C)[C@H](CC[C@@H]4[C@@H]3C[C@@H](O)[C@]3(C)[C@@H](C5=CC(=O)OC5)CC[C@]43O)C2)C[C@H](O)[C@@H]1O[C@H]1C[C@H](O)[C@H](O[C@H]2C[C@H](O)[C@H](O[C@@H]3O[C@H](CO)[C@@H](O)[C@H](O)[C@H]3O)[C@@H](C)O2)[C@@H](C)O1`, “inactive”.
Regarding `COC(=O)C[C@](O)(CCCC(C)(C)O)C(=O)O[C@@H]1C(OC)=CC23CCCN2CCc2cc4c(cc2[C@H]13)OCO4` (stereo not given in full), the compound was called inactive.
The result for `O=C(Nc1ccccc1)c1cc(Cl)ccc1O` reads “inactive”; that for `S=C1NC=NC2N=CNC12` (stereo not given), “inactive”; that for `CCOC(=O)[C@H](CCc1ccccc1)N[C@@H](C)C(=O)N1[C@H](C(=O)O)C[C@H]2CCCC[C@@H]21`, “inactive”.
The result for `CCOC(=O)COc1ccc2c(=O)cc(-c3ccccc3)oc2c1` reads “inactive”.
The value for `CCCCCCCCCCCCCCCC(=O)OC[C@H](COP(=O)([O-])OCC[N+](C)(C)C)OC(=O)CCCCCCCCCCCCCCC` was “inactive”.
For the compound `CCCCCCCCCCCCN1CCCC1=O`, the compound was called inactive.
Take `CCSCC`: the result was inactive.
The value for `CC(C)c1ccc2sc3ccccc3c(=O)c2c1` was “inactive”; that for `CC/C(=C(/CC)c1ccc(OP(=O)(O)O)cc1)c1ccc(OP(=O)(O)O)cc1` was “inactive”.
As to `CCCCCCCCCCCCCC(=O)OCC(COP(=O)([O-])OCC[N+](C)(C)C)OC(=O)CCCCCCCCCCCCC` (stereo not given), the outcome was inactive.
The value for `C=C1[C@H](CO)[C@@H](O)C[C@@H]1n1cnc2c(=O)[nH]c(N)nc21` was “inactive”; that for `c1ccc(-c2ccc(C(c3ccccc3)n3ccnc3)cc2)cc1` (stereo not given) was “inactive”; that for `NCc1cccc(C2CCN(C(=O)c3ccc(C#Cc4ccccc4F)o3)CC2)c1` was “inactive”.
The result for `CC1(C)C[C@@H]1C(=O)N/C(=C\CCCCSC[C@H](N)C(=O)O)C(=O)O` reads “inactive”; that for `CC(C)(S)C(=O)N[C@@H](CS)C(=O)O`, “inactive”; that for `COc1cccc2c1[C@@H]1CN(CCCCn3c(=O)[nH]c4c(sc5ncc(-c6ccccc6)nc54)c3=O)C[C@@H]1CO2`, “inactive”.
The value for `CC(=O)O[C@H]1C[C@@H]2CC[C@@H]3[C@H](CC[C@@]4(C)[C@H]3C[C@H]([N+]3(C)CCCCC3)[C@@H]4OC(C)=O)[C@@]2(C)C[C@@H]1[N+]1(C)CCCCC1` was “inactive”.
As for `Cc1c(O)c(=O)ccn1C`, the outcome was inactive.
The value for `C[C@@H]1C(=O)NC2=Nc3cccc(Cl)c3CN21` was “inactive”; that for `Cc1ccc2nc(-c3ccc(N)cc3)sc2c1S(=O)(=O)O` was “inactive”; that for `CC[C@H](C)C(=O)O[C@H]1CCC=C2C=C[C@H](C)[C@H](CC[C@@H]3C[C@@H](O)CC(=O)O3)[C@H]21` was “inactive”.
In the case of `CSCC[C@H](NC(=O)[C@H](Cc1ccc(OS(=O)(=O)O)cc1)NC(=O)[C@@H](N)CC(=O)O)C(=O)NCC(=O)N[C@@H](Cc1c[nH]c2ccccc12)C(=O)N[C@@H](CCSC)C(=O)N[C@@H](CC(=O)O)C(=O)N[C@@H](Cc1ccccc1)C(N)=O`, the call was inactive.
The value for `CC(=O)OCC(=O)[C@@]1(O)CC[C@H]2[C@@H]3C[C@H](C)C4=CC(=O)C=C[C@]4(C)[C@H]3[C@@H](O)C[C@@]21C` was “inactive”; that for `CCCCCCCCCCCCCCCCCCNC(=O)OC1CCN(C(=O)OC[C@H](COC(=O)N(Cc2cccc[n+]2CC)C(=O)c2ccccc2OC)OC)CC1` was “inactive”; that for `c1ccc2cc3c4ccccc4c4ccccc4c3cc2c1` was “inactive”.
In the case of `Cc1ccc(Cl)c(N)c1Cl`, the compound was classed as inactive.
The result for `CC(C)NCC1CCc2cc(CO)c([N+](=O)[O-])cc2N1` (stereo not given) reads “inactive”; that for `C(=C\c1ccncc1)/c1ccccc1`, “inactive”.
The result for `CC(=NCc1ccccc1)c1ccccc1O` reads “inactive”.
The result for `C=N[C@@H](C(=O)N[C@@H]1C(=O)N2[C@@H]1SC(C)(C)[C@@H]2C(=O)O)c1ccccc1` reads “inactive”.
For the compound `COc1c(O)cc2c(c1O)[C@@H]1O[C@H](CO)[C@@H](O)[C@H](O)[C@H]1OC2=O`, the compound was classed as inactive.
The value for `O=C(CCCCCCCCc1cccnc1)N1CCC(C=C(c2ccccc2)c2ccccc2)CC1` was “inactive”.
The value for `CCCCCCCCCC(=O)NO` was “inactive”; that for `CCc1ncnc2cc(OC)c(OC)cc12` was “inactive”.
